Data taken from PubChem BioAssay AID602139 (NMMLSC, 2011).
“And” between values parts separate entries of the source, which are not always exact repeats. Equal entries are not always repeated. Some of the results follow. A number with no mark means an inactive call. The source made the active and inactive calls. Rule as the data show it: active = inhibition above about 32%; inactive = the rest.

What follows are compounds tested on Botulinum neurotoxin type A light chain protease (Clostridium botulinum A str. ATCC 3502) (assay: inhibition of botulinum toxin A LC protease – biochemical, flow cytometry, cherry pick 1, confirmation (AID 602139)). Conditions: multiplex microsphere protease assay, at 10 µM, active compounds read high.

SMILES	inhibition
Cc1c(NC(=O)c2cccnc2)c(=O)n(-c2ccccc2)n1C	0.8%
CCOCC(=O)NCc1ccc2c(c1)cc(C)n2C	1.8%
CC(C)Cc1nnc(NC(=O)CCC(=O)Nc2ccc3cn[nH]c3c2)s1	-0.8%
COC(=O)CN(c1nc(C)c(Cl)c(OC)n1)S(=O)(=O)c1ccc(C)cc1	1.8%
Clc1ccc(-c2ncc3ccccn23)c(Cl)c1	2.4%
CC1CCN(C(=O)c2ccc(S(=O)(=O)Cc3cc(F)ccc3F)c([N+](=O)[O-])c2)CC1	0.4%
Cc1cc(S(=O)(=O)NC2CCCC2)ccc1-n1cnnn1	0.3%
O=C(O)c1cc(S(=O)(=O)NC2CCCc3ccccc32)ccc1O (stereo unspecified)	0.7%
CCN1CCN(C(C(=O)NC2CCCC2)c2cc3c(cc2[N+](=O)[O-])OCO3)CC1 (stereo unspecified)	-0.8%
O=C(Nc1nnc(CCc2ccccc2)s1)C1CCCO1 (stereo unspecified)	-0.5%
COCc1cc(=O)[nH]c(SC)n1	0.2%
CC1CCc2c(sc3nc4n(c(=O)c23)CCS4)C1 (stereo unspecified)	0.4%
CCOc1nnc(C)c2c(C)n(-c3cccc(Cl)c3)nc12	-6.5%
COc1ccc(C(=O)Nc2nc(-c3ccc(OC)cc3)c(-c3ccc([N+](=O)[O-])cc3)s2)cc1	15.9%
COc1ccc(C2CC(c3cccs3)=NN2c2nc(C)c(C(C)=O)s2)cc1OC (stereo unspecified)	33.8% (active) and 32.3% (active)
O=S(=O)(NC1CCCCC1N1CCC(O)CC1)c1ccc(Cl)cc1 (stereo unspecified)	-1%
COc1ccccc1CNC(=O)C1Cc2ccccc2C(=O)O1 (stereo unspecified)	-0.4%
COc1ccc(NS(=O)(=O)c2cc(C(=O)Nc3ccccc3C(=O)O)ccc2C)cc1	0.6%
CN(C(=O)c1ccccn1)c1nnc(-c2ccccn2)s1	-1.1%
Brc1ccc2ncnc(NCc3cccnc3)c2c1	-2.2%
CCCSc1nc2sc3c(c2c(=O)n1-c1ccc(OC)cc1)CCN(C)C3	1.8%
